Screening data deposited in PubChem by National Center for Advancing Translational Sciences (NCATS).
This is a sample that favours compounds with a hit; in the whole collection about 7.1% have one here.
SW480 rerep = inducers of DNA re-replication in SW480 colon cancer cells; Potency, µM (series often up to 46.1 µM), inactives show at the top dose re-replication activation, most hits filed as activators; 1.8% of 340,000 active; AID 624297; SW480 DNA re-replication, Hoechst DNA content imaging, 48 h; note: % of control where 0% means no effect; nearly all actives have a fitted effect of over 55% in size
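Treated cells incubate 48 hr (37 C, 5% CO2), are stained 40 min with Hoechst, and nuclear fluorescence is enumerated; a rise in nuclei with high DNA signal marks re-replication.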
p53 reactivator = mutant p53 re-activation in reporter cells; 0.063% of 320,000 active; AID 504706; H1299 p53-A138V BP100-luciferase reporter, luminescence, 24 h; Potency, µM (doses to about 92.2 µM), without a hit: at the highest dose activity change, positive = activation, actives largely listed as activators; note: % of control where 0% means no effect; nearly all actives have a fitted effect of over 45% in size
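p53-null H1299 cells stably carrying temperature-sensitive p53-A138V and a BP100-luciferase reporter were pinned with compounds (4-point, 1:5 series) and held 24 hrs at 37 deg C. Luminescence was read 10 min after detection reagent.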
MCF10A rerep = DNA re-replication induction in MCF 10a cells | 2.9% of 350,000 active | MCF 10A DNA re-replication, Hoechst nuclear intensity, 48 h | Potency, µM (doses to about 46.1 µM), inactives show top-dose activity, positive = re-replication, actives largely listed as activators; note: % of control where 0% means no effect; nearly all actives have a fitted effect of over 50% in size
A-T KAP1 phos = potential ataxia-telangiectasia treatment. F2112 A-T fibroblasts, KAP-1 phosphorylation AlphaLISA; neocarzinostatin DNA damage 30 min before lysis. Potency, µM (titrated, usually from 57.5 µM), without a hit: at the top dose activation, actives largely listed as activators. 0.19% of 320,000 active; note: % of control where 0% means no effect; nearly all actives have a fitted effect of over 45% in size
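ATM-like activity read as KAP-1 phosphorylation via AlphaLISA donor/acceptor antibody pairs after lysis and 6 hr at 25C. Cells were ATM-null patient fibroblasts (F2112, hTERT), dosed 60 min, then exposed to the DSB inducer NCS for 30 min.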
ELG1 genotoxic = genotoxicity induction in ELG1-luciferase HEK293T cells. 1.3% of 330,000 active. Potency, µM (series often up to 46 µM), inactives show at the highest dose activity change, positive = activation, usual class: activators. HEK293T ELG1-luciferase reporter, luminescence, 16 h; note: % of control where 0% means no effect; nearly all actives have a fitted effect of over 60% in size
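HEK293T cells expressing luciferase-tagged ELG1 were exposed to compound or DMSO vehicle for 16 hr at 37 °C and 5% CO2. Luciferase activity was then measured with ONE-Glo after 30 min at room temperature.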
ELG1 DNA repair = ELG1-dependent DNA repair inhibition; HEK293T ELG1-luciferase reporter, luminescence, 16 h; DNA damage induced by 5-fluorouridine; Potency, µM (doses to about 46.1 µM), inactives show at the highest dose activity change, negative = inhibition, actives largely listed as inhibitors; 2.3% of 330,000 active; AID 504467; note: % is set by controls: 0 for no effect and ±100 for the full control effect; nearly all actives have a fitted effect of over 55% in size
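In this reporter screen, reduction of luminescence relative to DMSO vehicle indicated activity. Compounds and 5-fluorouridine were added together to 2,000 cells per well, incubated for 16 hr at 37 °C, then developed with ONE-Glo.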
* = called active by the depositor; [ ] = another dose, or the depositor's remark. Calls come from the whole dose curve; as a rule, active = well fitted curve in the direction sought with a large enough effect; inconclusive = small, poorly fitted or top-dose-only effect, or another doubt; inactive = no such curve, though single readings can be large; an effect the other way counts as inactive or inconclusive. Potency is the fitted concentration of half-maximal effect.

Screening COc1cc(/C=N/NC(=O)c2ccccc2NS(=O)(=O)c2cccs2)ccc1O returned SW480 rerep inconclusive, p53 reactivator 10%, MCF10A rerep -17%, A-T KAP1 phos -5%, ELG1 genotoxic 1% and ELG1 DNA repair 13%.
For O=C(Nc1cccnc1)c1ccc([N+](=O)[O-])o1 the results were SW480 rerep inconclusive, p53 reactivator -19%, MCF10A rerep 7.3µM*, A-T KAP1 phos 21%, ELG1 genotoxic -1% and ELG1 DNA repair inconclusive.
COc1ccccc1-c1cc(C(=O)N2CCCC2)no1 was read as SW480 rerep -5%, p53 reactivator inconclusive, MCF10A rerep -11%, A-T KAP1 phos -4%, ELG1 genotoxic 2.9µM* and ELG1 DNA repair inconclusive.
Screening CCc1ccc(C2=NN(C(=O)CCC(=O)O)C(c3cccs3)C2)cc1 (configuration not stated) returned SW480 rerep -22%, p53 reactivator -11%, MCF10A rerep inconclusive, A-T KAP1 phos -1%, ELG1 genotoxic 0% and ELG1 DNA repair 6%.
For O=C(NCCc1ccccc1O)c1cc2c(cc1[N+](=O)[O-])OCO2 the results were SW480 rerep -4% and MCF10A rerep -1%.
O=C(O)c1ccc(N[C@@H]2OC[C@@H](O)[C@@H](O)[C@@H]2O)cc1 was read as SW480 rerep -1% and MCF10A rerep 2%.
For Cc1ccc(C)c(-n2c(-c3ccc(Br)cc3)csc2=NC(=O)c2ccccc2F)c1 the results were SW480 rerep 4%, p53 reactivator 14%, MCF10A rerep 17%, A-T KAP1 phos -7%, ELG1 genotoxic -10% and ELG1 DNA repair 12µM*.
CSc1nc(N)nc(SCC(=O)C23CC4CC(CC(C4)C2)C3)c1C#N was read as SW480 rerep inconclusive, p53 reactivator inconclusive, MCF10A rerep 9%, A-T KAP1 phos -3%, ELG1 genotoxic -6% and ELG1 DNA repair 21µM*.
For O=C(c1ccc(OC2CCN(CCCc3ccccc3)CC2)cc1)N1CCCC1 the results were SW480 rerep 4% and MCF10A rerep 8%.
CC(C)C1/C(=N/O)CC(c2ccccc2)NC1c1ccccc1 (configuration not stated) was read as SW480 rerep 11%, p53 reactivator -5%, MCF10A rerep inconclusive, A-T KAP1 phos 13%, ELG1 genotoxic -14% and ELG1 DNA repair 16µM*.
For Cc1ccc(C(=O)c2cc([N+](=O)[O-])ccc2N2CCOCC2)cc1C the results were p53 reactivator 5%, MCF10A rerep inconclusive, A-T KAP1 phos -2%, ELG1 genotoxic 0% and ELG1 DNA repair inconclusive.
Cc1ccccc1C(N)=O was read as SW480 rerep -21% and MCF10A rerep inconclusive.
COc1ccc(S(=O)(=O)NCc2ccccn2)cc1NC(=O)c1ccc(Cl)cc1 was read as SW480 rerep inconclusive, p53 reactivator -6%, MCF10A rerep 8.2µM*, A-T KAP1 phos 5%, ELG1 genotoxic -1% and ELG1 DNA repair inconclusive.
For Cc1ccc(-c2cc([C@H]3[C@@H]4C=CCC[C@@]4(C)C(=O)N3Cc3ccccc3)ccc2F)cc1 the results were SW480 rerep inconclusive, p53 reactivator inconclusive, MCF10A rerep 5%, A-T KAP1 phos 13%, ELG1 genotoxic 1% and ELG1 DNA repair 2%.
For CC(C)n1c(SCC(=O)Nc2nc3c(s2)CCCC3)nc2c1c(=O)n(C)c(=O)n2C the results were SW480 rerep -6%[9.22 µM], p53 reactivator -25%, MCF10A rerep inconclusive, A-T KAP1 phos -1%, ELG1 genotoxic -11% and ELG1 DNA repair 18µM*.
CN(CC(=O)Nc1cccc2ccccc12)C(=O)c1ccc(F)cc1F was read as SW480 rerep -3%, p53 reactivator -6%, MCF10A rerep 22%, A-T KAP1 phos 0%, ELG1 genotoxic 0% and ELG1 DNA repair 0%.
`O=C(COc1ccc([N+](=O)[O-])cc1)Nc1ccccc1C(=O)NC1CC1` gave SW480 rerep -232%, p53 reactivator -5%, MCF10A rerep -19%, A-T KAP1 phos 3%, ELG1 genotoxic 1% and ELG1 DNA repair 12%.
Cc1ccc(NC(=O)C(C)OC(=O)/C=C/c2ccccc2)cc1S(=O)(=O)N1CCOCC1 (configuration not stated) was read as SW480 rerep -8%, p53 reactivator -1%, MCF10A rerep 9%, A-T KAP1 phos 3%, ELG1 genotoxic 0% and ELG1 DNA repair 19%.
Screening Cc1cc(C(=O)Cn2nnc3ccccc3c2=O)c(C)n1Cc1cccs1 returned SW480 rerep 0%, p53 reactivator 51%, MCF10A rerep inconclusive, A-T KAP1 phos 4%, ELG1 genotoxic 2.6µM* and ELG1 DNA repair inconclusive.
O=C(NCc1ccco1)C1CC(c2cc(C(F)(F)F)cc(C(F)(F)F)c2)=NO1 (configuration not stated) was read as SW480 rerep 13µM*, p53 reactivator 2%, MCF10A rerep 6.5µM*, A-T KAP1 phos 23%, ELG1 genotoxic inconclusive and ELG1 DNA repair 16%.
For O=C(c1cc2nc(-c3ccccc3)cc(C(F)(F)F)n2n1)N1CCCC1 the results were SW480 rerep -4% and MCF10A rerep 4%.
Screening O=C1CCC(/C=C/c2ccccc2)=NN1Cc1ccccc1 returned SW480 rerep -7%, p53 reactivator -2%, MCF10A rerep 0%, A-T KAP1 phos 2%, ELG1 genotoxic -1% and ELG1 DNA repair -6%.
`O=C(NCCN1C(=O)S/C(=C\c2ccc(Cl)cc2Cl)C1=O)C1=COCCO1` gave SW480 rerep inconclusive, p53 reactivator 17%, MCF10A rerep 13µM*, A-T KAP1 phos -1%, ELG1 genotoxic 13% and ELG1 DNA repair 28%.
Screening Nc1ccc(-c2nc3ccc(N)cc3s2)cc1 returned SW480 rerep inconclusive, p53 reactivator -3%, MCF10A rerep inconclusive, A-T KAP1 phos 6%, ELG1 genotoxic inconclusive and ELG1 DNA repair inconclusive.
Screening CCOc1cccc(CN2CCCC(CCC(=O)NCc3ccccc3F)C2)c1O (configuration not stated) returned SW480 rerep 16µM*, p53 reactivator 0%, MCF10A rerep -25%, A-T KAP1 phos 1%, ELG1 genotoxic 1% and ELG1 DNA repair 9%.
Screening CCOC(=O)N1CCC(N2Cc3cccc(C(=O)NCc4ccc(C)cc4)c3C2=O)CC1 returned SW480 rerep -13%, p53 reactivator -1%, MCF10A rerep 3%, A-T KAP1 phos 0%, ELG1 genotoxic -5% and ELG1 DNA repair 16µM*.
